# From the antibiotic and cytotoxicity screens of Wong et al. (2023)
# The campaign covered roughly 39,000 compounds. About 500 (1.3%) were called active. The list comes from a sample in which actives are over-represented; it also holds similar structures and randomly drawn compounds.
# Test system: S. aureus RN4220
# Test: growth inhibition call (relative growth <= 0.2)
# Conditions: 50 µM
row,SMILES,growth inhibition call
1,C[C@@H]1CN([C@H](C)CO)S(=O)(=O)c2ccc(C#C[C@@H](C)O)cc2O[C@@H]1CN(C)C(=O)c1ccncc1,inactive
2,Cc1ccnc(NC(=O)Cn2cnc3c2c(=O)n(C)c(=O)n3C)c1,inactive
3,CC(C)[C@H]1CC[C@@H](C)C[C@@H]1NC(=O)c1cccc2ccccc12,inactive
4,O=C(C[C@@H]1CC[C@@H]2[C@H](COC[C@@H](O)CN2C(=O)Nc2cccc(Cl)c2)O1)NCc1ccccc1F,active
5,CNC[C@@H]1OCCCC[C@H](C)Oc2ccc(NC(=O)Nc3ccc(C(F)(F)F)cc3)cc2C(=O)N([C@H](C)CO)C[C@H]1C,active
6,Cc1c2c(nn1C)CSCc1cc(n(C)n1)CSc1cc(c3ccccc3c1)OCCCc1c(C(=O)O)n(C)c3c-2c(Cl)ccc13,active
7,CN[C@@H]1[C@@H](O)[C@@H](O[C@@H]2[C@@H](O)[C@H](O[C@H]3OC(CN)=CC[C@H]3N)[C@@H](N)C[C@H]2N)OC[C@]1(C)O,inactive
8,CC(C)[C@@H](N)c1nc2ccccc2[nH]1,inactive
9,COc1ccc2c3c(n(c2c1)C)[C@@H](CO)N(C[C@]13CN(C1)C(=O)CN(C)C)C(=O)CN(C)C,inactive
10,CCCCCCCCCCCCCCCC(=O)O[C@@H]1[C@@H](O)[C@@H](O)[C@@H]([C@H](NC(=O)[C@@H]2C[C@@H](CCC)CN2C)[C@H](C)Cl)O[C@@H]1SC,inactive
11,C[C@H](CO)N1C[C@H](C)[C@H](CN(C)C(=O)Nc2ccccc2)Oc2c(NS(=O)(=O)c3cn(C)cn3)cccc2C1=O,inactive
12,C[C@@H]1CN([C@@H](C)CO)C(=O)c2cccc(NC(=O)C3CC3)c2O[C@@H]1CN(C)C(=O)NC1CCCCC1,inactive
13,CC[C@@H](C)NCCCCOc1ccc(Cl)cc1C(C)(C)C,active
14,COc1ccc(NC(=O)N(C)C[C@H]2Oc3c(NC(=O)c4cnccn4)cccc3C(=O)N([C@@H](C)CO)C[C@@H]2C)cc1,inactive
15,Cc1ccc(S(=O)(=O)N(C)C[C@@H]2OCCCC[C@@H](C)Oc3ccc(NC(=O)Nc4cccc5ccccc45)cc3C(=O)N([C@@H](C)CO)C[C@@H]2C)cc1,inactive
16,CCn1cc(C(=O)O)c(=O)c2cnc(N3CCNCC3)nc21,inactive
17,CCOc1ccc(CO[C@@H]2O[C@H](CO)[C@@H](O)[C@H](O)[C@H]2NC(C)=O)cc1OC,inactive
18,C[C@@H]1CN([C@@H](C)CO)C(=O)c2cccc(NS(=O)(=O)c3ccc(F)cc3)c2O[C@@H]1CN(C)S(C)(=O)=O,inactive
19,COc1ccc(NC(=O)Nc2cccc3c2O[C@H](CN(C)S(C)(=O)=O)[C@H](C)CN([C@@H](C)CO)C3=O)cc1,inactive
20,NCc1cn(-c2ccccc2)nc1C12CC3CC(CC(C3)C1)C2,active
21,CCC(=O)O[C@H]1[C@H](O[C@@H]2[C@@H](C)[C@H](O[C@H]3C[C@@](C)(OC)[C@@H](O)[C@H](C)O3)[C@@H](C)C(=O)O[C@H](CC)[C@@](C)(O)[C@H](O)[C@@H](C)C(=O)[C@H](C)C[C@@]2(C)O)O[C@H](C)C[C@@H]1N(C)C,inactive
22,COc1cccc(S(=O)(=O)N(C)C[C@@H]2Oc3ncc(C#CC(C)C)cc3C(=O)N([C@@H](C)CO)C[C@H]2C)c1,inactive
23,CC(C)NC(=O)N(C)C[C@@H]1OCCCC[C@@H](C)Oc2ccc(NS(C)(=O)=O)cc2C(=O)N([C@@H](C)CO)C[C@H]1C,inactive
24,C[C@@H]1CN([C@H](C)CO)C(=O)Cc2cc(NC(=O)Cn3cnnn3)ccc2O[C@@H]1CN(C)S(=O)(=O)c1ccccc1,inactive

row,SMILES,growth inhibition call
1,C[C@H]1CN([C@@H](C)CO)C(=O)c2cc(C#CC3(O)CCCC3)cnc2O[C@@H]1CN(C)S(C)(=O)=O,inactive
2,Cc1ccc(C(C)C)cc2c(C)ccc1-2,inactive
3,COc1ccc(S(=O)(=O)N(C)C[C@@H]2Oc3c(NC(=O)NC(C)C)cccc3C(=O)N([C@@H](C)CO)C[C@@H]2C)cc1,inactive
4,CC(C)NC(=N)NC(=N)Nc1ccc(Cl)cc1.Cl,inactive
5,C[C@H]1CN([C@@H](C)CO)C(=O)c2cc(NC(=O)CCCN(C)C)ccc2O[C@@H]1CN(C)C(=O)Nc1ccc(F)cc1,inactive
6,O=C1OC(CN2CCOCC2)CN1N=Cc1ccc([N+](=O)[O-])o1 (stereo unspecified),active
7,C[C@@H]1CN([C@@H](C)CO)C(=O)c2cc(NC(=O)C3CCCCC3)ccc2O[C@@H](C)CCCCO[C@H]1CN(C)C(=O)c1ccccc1,inactive
8,C[C@H](CO)N1C[C@H](C)[C@H](CN(C)C(=O)Nc2cccc3ccccc23)Oc2c(NC(=O)Nc3ccc(C(F)(F)F)cc3)cccc2C1=O,inactive
9,C[C@H](CO)N1C[C@H](C)[C@H](CN(C)C(=O)Nc2ccc(C(F)(F)F)cc2)Oc2c(NC(=O)C3CCCCC3)cccc2C1=O,inactive
10,CC(C)NC(=O)N(C)C[C@H]1OCCCC[C@H](C)Oc2ccc(NC(=O)Nc3ccccc3)cc2C(=O)N([C@@H](C)CO)C[C@H]1C,inactive
11,O=C([O-])C1=C(CSc2nnnn2CS(=O)(=O)[O-])CSC2C(NC(=O)C(O)c3ccccc3)C(=O)N12.[Na+].[Na+] (stereo unspecified),active
12,O=C(CN1CCNCC1)c1ccc(F)cc1,inactive
13,C[C@@H]1CN([C@H](C)CO)C(=O)c2cc(NC(=O)CCC(F)(F)F)ccc2O[C@@H](C)CCCCO[C@@H]1CN(C)Cc1ccccc1,inactive
14,Cc1ccc(S(=O)(=O)Nc2cccc3c2O[C@@H](CN(C)CC2CC2)[C@@H](C)CN([C@H](C)CO)C3=O)cc1,inactive
15,CCOC(=O)[C@H]1C/C=C/C[C@H](C(=O)OCC)C(=O)O[C@H]2[C@@H](OC)O[C@H](CO)[C@@H](OC(=O)Nc3ccc(Br)cc3)[C@@H]2OC1=O,inactive
16,C[C@@H]1CN([C@H](C)CO)S(=O)(=O)c2ccc(C#Cc3ccc(F)cc3)cc2O[C@@H]1CN(C)C(=O)CN(C)C,inactive
17,CO[C@@H]1CN(C)C(=O)c2cc(NS(C)(=O)=O)ccc2OC[C@@H](C)N(C(=O)C2CCCCC2)C[C@H]1C,inactive
18,C[C@@H]1CCCCO[C@H](CN(C)Cc2ccc(C(F)(F)F)cc2)[C@@H](C)CN([C@@H](C)CO)C(=O)c2cc(NS(=O)(=O)c3cn(C)cn3)ccc2O1,inactive
19,CCCCc1nc(-c2ccc(OCCCN(CC)CC)cc2)cn1-c1ccc(Oc2ccc(Cl)cc2)cc1,active
20,CC(C)(C)C1CCC(OC[C@@H](O)CN2CCC(CN3C(=O)c4cccc5cccc(c45)C3=O)CC2)CC1 (stereo partly specified),active
21,O=C(N[C@@H](c1cccnc1)c1ccc2c(c1)OCO2)C1CCN(CCOc2ccc(Cl)cc2Cl)CC1,active
22,COc1ccc(NC(=O)N(C)C[C@@H]2OCCCC[C@H](C)Oc3ccc(NC(=O)c4ccncc4)cc3C(=O)N([C@H](C)CO)C[C@@H]2C)cc1,inactive
23,C[C@@H]1CN([C@@H](C)CO)C(=O)c2cc(NS(C)(=O)=O)ccc2O[C@@H]1CN(C)C(=O)NC1CCCCC1,inactive
24,C[C@H](CO)N1C[C@H](C)[C@@H](CN(C)C(=O)Nc2ccc3c(c2)OCO3)OCCCC[C@H](C)Oc2ccc(NC(=O)Nc3ccc(F)cc3)cc2C1=O,inactive

row,SMILES,growth inhibition call
1,C[C@@H]1CN([C@H](C)CO)S(=O)(=O)c2ccc(C#Cc3ccc(F)cc3)cc2O[C@H]1CN(C)C(=O)CN(C)C,inactive
2,O=C(C[C@H]1CC[C@@H]2[C@H](COC[C@@H](O)CN2C(=O)Nc2ccc(Cl)cc2)O1)NCCc1ccncc1,inactive
3,COc1ccccc1NC(=O)Nc1ccc2c(c1)OC[C@@H](C)N(Cc1ccccc1Cl)C[C@@H](C)[C@H](OC)CN(C)C2=O,inactive
4,COc1ccc(S(=O)(=O)Nc2ccc3c(c2)CC(=O)N([C@H](C)CO)C[C@H](C)[C@H](CN(C)Cc2ccc(Cl)c(Cl)c2)O3)cc1,inactive
5,COCC(=O)Nc1ccc2c(c1)C(=O)N(C)C[C@@H](OC)[C@H](C)CN(Cc1cccc(F)c1)[C@H](C)CO2,inactive
6,C[C@H](CO)N1C[C@H](C)[C@H](CN(C)S(=O)(=O)c2ccc(F)cc2)Oc2c(NC(=O)C3CCOCC3)cccc2C1=O,inactive
7,C[C@@H]1CN([C@@H](C)CO)C(=O)Cc2cc(NS(=O)(=O)c3cn(C)cn3)ccc2O[C@@H]1CN(C)CC1CCCCC1,inactive
8,C[C@@H]1CCCCO[C@H](CN(C)C(=O)Nc2ccc(C(F)(F)F)cc2)[C@@H](C)CN([C@H](C)CO)C(=O)c2cc(NS(=O)(=O)c3cn(C)cn3)ccc2O1,inactive
9,Cc1nnc(SCC2=C(C(=O)O)N3C(=O)[C@@H](NC(=O)Cn4cnnn4)[C@H]3SC2)s1,active
10,CCCCc1cc(CCCC)n2nc(-c3ccccc3)cc2n1,inactive
11,CC(C)C1=CC2=CC[C@H]3[C@](C)(CO)CCC[C@]3(C)[C@@H]2CC1,inactive
12,Cn1cnc(CCNC(=O)C[C@H]2CC[C@H]3[C@@H](COC[C@@H](O)CN3C(=O)Nc3ccc(C(F)(F)F)cc3)O2)c1,active
13,C[C@H]1CN([C@@H](C)CO)C(=O)Cc2cc(NC(=O)CCN3CCOCC3)ccc2O[C@H]1CN(C)Cc1ccccc1,inactive
14,C[C@@H]1CN([C@@H](C)CO)C(=O)Cc2cc(NC(=O)CCCN(C)C)ccc2O[C@H]1CN(C)S(C)(=O)=O,inactive
15,C[C@@H]1CN([C@@H](C)CO)C(=O)c2cccc(NC(=O)c3cnccn3)c2O[C@H]1CN(C)S(C)(=O)=O,inactive
16,OCC(CO)NC1CC(O)(CO)C(O)C(O)C1O (stereo unspecified),inactive
17,C[C@@H]1CN([C@H](C)CO)C(=O)c2cc(NC(=O)CCC(F)(F)F)ccc2O[C@@H]1CN(C)C(=O)Nc1ccc(C(F)(F)F)cc1,inactive
18,CCCCCCc1nc(-c2cc(C)c(OC)c(C)c2)cc2c1[Si](C(C)C)(C(C)C)O[C@H]2c1ccccc1,inactive
19,C=CC[n+]1ccccc1/C=N/O,inactive
20,C[C@@H]1CCCCO[C@@H](CN(C)C(=O)CCC(F)(F)F)[C@@H](C)CN([C@H](C)CO)C(=O)c2cc(NC(=O)NC3CCCCC3)ccc2O1,inactive
21,O=c1oc2ccccc2c(O)c1Cc1c(O)c2ccccc2oc1=O,active
22,COc1ccc2c3c([nH]c2c1)[C@H](CO)N(C[C@]13CN(CC2CCCCC2)C1)C(=O)Nc1cccc(c1)F,active
23,C[C@@H]1CN([C@@H](C)CO)C(=O)c2cc(NS(=O)(=O)c3ccccc3)ccc2O[C@@H](C)CCCCO[C@H]1CN(C)S(=O)(=O)c1cn(C)cn1,inactive
